# Measurements as given in the supplement of paper PMC10646978.
# ± gives the standard deviation.
# Tests used:
# Conditions in all cases: modulator concentration 10 µM
# [1] = system: RAW-Dual (murine macrophage reporter line); experiment: NF-kB reporter (SEAP) activity fold change vs agonist alone; higher = enhanced NF-kB activity
# Summary of the method: (§1)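 Compound reached 10 μM final in each well by pin transfer, onto RAW-Dual murine macrophage reporter cells seeded at 50 000 per well in 384-well plates. After 1 hour at 37 °C, the cells were stimulated overnight with a PRR agonist. SEAP in the supernatant was read with QUANTI-Blue at 620 nm absorbance for NF-κB, and Lucia luciferase was read with QUANTI-Luc luminescence for IRF. Each signal was turned into fold change against the mean agonist-only control on the same plate, and two replicate plates were averaged with propagated errors.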
# [2] = system: RAW-Dual (murine macrophage reporter line); experiment: IRF reporter (Lucia luciferase) activity fold change vs agonist alone; higher = enhanced IRF activity
# Summary of the method: as §1
# [3] = system: RAW-Dual (murine macrophage reporter line); experiment: viability score (confluency relative to resting cells, overnight) (fraction); higher = more viable, active = viable (0.7 or more)
# Summary of the method: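 Overnight exposure to 10 μM final compound was carried out on RAW-Dual macrophages in 384-well plates. IncuCyte software generated two confluency masks over all wells imaged with IncuCyte. The viability score gives confluency in relation to resting cells. A compound met the cutoff if each mask exceeded 70% of resting cells.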
# [4] = agonist: CpG ODN 1826 0.5 ug/mL
SMILES,"NF-kB reporter [1, 4]",NF-kB reporter ([1]; agonist: LPS 0.1 ug/mL),NF-kB reporter ([1]; agonist: MPLA […]),IRF reporter ([2]; agonist: 3'3'-cGAMP 10 ug/mL),IRF reporter ([2]; agonist: LPS 0.1 ug/mL),IRF reporter ([2]; agonist: MPLA […]),viability score [3]
O=[N+]([O-])c1ccc(-n2cccc2C=NNc2nc(N3CCOCC3)nc(N3CCOCC3)n2)cc1,0.961 ± 0.42,1.09 ± 0.085,1.14 ± 0.13,0.691 ± 0.022,0.999 ± 0.1,1.25 ± 0.16,1 (active)
Br.O=S(=O)(c1ccc(-c2csc(Nc3ccc(Br)cc3)n2)cc1)N1CCCC1,0.814 ± 0.063,1.08 ± 0.099,0.858 ± 0.065,1.03 ± 0.034,1.37 ± 0.1,1.2 ± 0.16,1.01 (active)
O=C(OCCO)c1cc(Cl)c(C(=O)OCCO)cc1Cl,0.979 ± 0.062,1 ± 0.065,0.936 ± 0.079,0.987 ± 0.034,1.49 ± 0.1,1.23 ± 0.11,1 (active)
Cc1cnc(C(=O)O)c[n+]1[O-],1.09 ± 0.085,0.988 ± 0.074,1.03 ± 0.026,0.962 ± 0.069,0.966 ± 0.048,0.926 ± 0.11,1 (active)
CCCCN(Cc1ccccc1)C(=O)C1CCN(Cc2c(F)cccc2Cl)CC1,0.378 ± 0.034,1.09 ± 0.09,0.757 ± 0.056,1.01 ± 0.029,1.69 ± 0.27,1.36 ± 0.25,0.617 (inactive)
CCCCCn1c(=O)[nH]c2cc(C(=O)N3CCN(C(=O)OCC)CC3)ccc2c1=O,1.12 ± 0.065,1.09 ± 0.068,1.02 ± 0.069,1.01 ± 0.035,1.45 ± 0.11,1.24 ± 0.14,0.974 (active)
O=C(NCCCn1ccc2cccnc21)c1cccc(Br)c1,0.84 ± 0.042,1.12 ± 0.088,0.937 ± 0.045,0.839 ± 0.081,1.06 ± 0.12,1.03 ± 0.23,0.98 (active)
COCC(C)(CNS(=O)(=O)c1ccccc1Br)OC (configuration not stated),0.978 ± 0.091,1.13 ± 0.091,0.933 ± 0.1,0.982 ± 0.049,1.07 ± 0.11,1.06 ± 0.18,0.993 (active)
Cc1cc(N2CCCC2)nc(Nc2ccc(NC(=O)CC(C)C)cc2)n1,0.131 ± 0.01,1.18 ± 0.087,1.31 ± 0.13,0.947 ± 0.04,1.3 ± 0.14,1.49 ± 0.2,0.939 (active)
COc1ccc(-c2cc(=O)c3c(O)cc(O)cc3o2)cc1O,1.38 ± 0.11,1.15 ± 0.056,1.3 ± 0.04,0.641 ± 0.036,0.426 ± 0.076,0.356 ± 0.063,0.985 (active)
Br.CC(=O)c1cccc(Nc2nc(-c3c(C)nc4cc(C)ccn34)cs2)c1,0.774 ± 0.051,1.16 ± 0.087,1.62 ± 0.095,0.691 ± 0.13,1.17 ± 0.06,2.65 ± 0.53,0.25 (inactive)
CCC(=O)Nc1ccc(S(=O)(=O)NCC2CCN(c3ncc(F)cn3)CC2)c(C)c1,1.06 ± 0.096,1.2 ± 0.096,1.04 ± 0.065,1.79 ± 0.1,1.21 ± 0.11,1.08 ± 0.093,0.986 (active)
Cn1ncc(Cl)c1-c1cc(C(=O)N[C@H](CN)Cc2cccc(F)c2)sc1Cl,0.833 ± 0.2,1.54 ± 0.11,1.64 ± 0.17,0.69 ± 0.026,1.55 ± 0.21,1.79 ± 0.33,0.647 (inactive)
CN1CCN(CCCN2c3ccccc3Sc3ccc(S(=O)(=O)N(C)C)cc32)CC1 [Prestw-149],0.413 ± 0.053,0.958 ± 0.052,1.82 ± 0.044,0.936 ± 0.051,0.851 ± 0.078,1.55 ± 0.16,0.149 (inactive)
CN1C(=O)C(=NNC(=O)c2ccccc2Cl)c2cc(Br)cc(Br)c21,1.13 ± 0.091,0.997 ± 0.081,1.03 ± 0.057,0.897 ± 0.15,1.12 ± 0.078,1.01 ± 0.32,1 (active)
Cc1ccccc1CNC(=O)CN(c1cccc(C(F)(F)F)c1)S(C)(=O)=O,1.11 ± 0.097,1.07 ± 0.11,1.03 ± 0.041,0.956 ± 0.095,1.11 ± 0.13,1.03 ± 0.24,1 (active)
O=C(COCc1ccccc1)NC1CCC(F)(F)CC1,0.891 ± 0.068,1.03 ± 0.14,0.777 ± 0.057,0.643 ± 0.036,1.1 ± 0.069,1.02 ± 0.36,1.01 (active)
N[C@@H](Cc1cc(I)c(Oc2cc(I)c(O)c(I)c2)c(I)c1)C(=O)O,0.496 ± 0.045,0.804 ± 0.069,0.908 ± 0.19,0.572 ± 0.044,1.15 ± 0.2,1.23 ± 0.31,1.03 (active)
O=C1CCC(=O)N1CC(O)Cn1c2ccc(Cl)cc2c2cc(Cl)ccc21 (configuration not stated),0.671 ± 0.035,0.816 ± 0.065,0.896 ± 0.05,0.839 ± 0.04,1.24 ± 0.25,1.19 ± 0.39,0.922 (active)
OCC(O)CN1CCN(c2ccccc2)CC1 (configuration not stated),1.06 ± 0.091,1.03 ± 0.12,1.02 ± 0.039,1.03 ± 0.064,0.991 ± 0.11,0.982 ± 0.17,0.996 (active)
Cc1cc2ncc3c(n2n1)CCN(S(=O)(=O)N(C)C)C3,0.989 ± 0.11,1.01 ± 0.097,0.938 ± 0.043,1.03 ± 0.071,1.09 ± 0.081,1.05 ± 0.08,1 (active)
CC(C)(C(=O)O)c1ccc(C(O)CCCN2CCC(C(O)(c3ccccc3)c3ccccc3)CC2)cc1.Cl (configuration not stated),1.47 ± 0.22,1.28 ± 0.39,1.01 ± 0.067,0.924 ± 0.029,1.05 ± 0.48,1.19 ± 0.09,0.983 (active)
CCOC(=O)N[C@@H]1CC[C@@H]2[C@@H](C1)C[C@H]1C(=O)O[C@H](C)[C@H]1[C@H]2/C=C/c1ccc(-c2cccc(F)c2)cn1,0.376 ± 0.022,0.451 ± 0.1,0.323 ± 0.019,0.653 ± 0.082,0.783 ± 0.15,0.737 ± 0.16,0.299 (inactive)
COc1cc(C=NNC(=O)CSc2ccccn2)cc(Cl)c1O,1.16 ± 0.073,1.02 ± 0.15,0.953 ± 0.026,1.04 ± 0.042,0.95 ± 0.12,0.94 ± 0.18,1 (active)
Nc1c2c(nc3ccccc13)CCCC2O (configuration not stated) [Prestw-448],0.958 ± 0.059,0.88 ± 0.068,0.958 ± 0.026,1.01 ± 0.042,0.964 ± 0.05,0.906 ± 0.087,0.994 (active)
Fc1ccc(Nc2nc(NN=Cc3ccc(Cl)cc3)nc(N3CCCCC3)n2)cc1,1.02 ± 0.087,0.949 ± 0.13,1.01 ± 0.1,1 ± 0.032,1.14 ± 0.12,1.24 ± 0.2,1.05 (active)
